Compound activity: PubChem, National Center for Advancing Translational Sciences (NCATS)
HCV inhibitor: qHTS Assay for Inhibitors of Hepatitis C Virus (HCV). Huh7.5.1 HCVcc-Cre infection, luciferase reporter, 44 h. Potency, µM (series often up to 41.8 µM), for the others: top-dose activity change, negative = inhibition, usual class: inhibitors. 3.4% of 340,000 active; active = well fitted inhibition curve with a large enough effect; inconclusive = small, poorly fitted or top-dose-only effect, or another doubt; inactive = no such curve, though single readings can be large or run the other way; also: potency is read from the fitted curve at half-maximal effect
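A cell-based infection assay in which seeded cells (1,000 per well) receive test compound after 4 h, are inoculated with HCVcc-Cre at approximately 0.5 moi, and are incubated 44 h before luminescence detection.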
HCMV inh: qHTS Assay for inhibitors of the human cytomegalovirus (HCMV); HFF cells, HCMV-luciferase reporter, 72 h; stronger effect = lower value; activity change, negative = inhibition, % at 57.5 µM; 4.5% of 410,000 active; AID 1259415, 2018; in the data active = activity change below about -60%; inconclusive = no clear call, values can overlap the other calls; inactive = above about -39%
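Two compound doses tested in HFFs infected with HCMV-luciferase, MOI 1 PFU/cell, 72 h at 37C. Lysate luminescence read with OneGlo; data normalized against buffer-only and 10uM Salinomycin inhibitor controls.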
Marburg entry inh: qHTS for inhibitors of binding or entry into cells for Marburg Virus. 1.8% of 300,000 active. Marburg virus pseudotyped entry inhibition, cell reporter. Potency, µM (series often up to 37.8 µM), inactives show at the highest dose activity change, negative = inhibition, hits mostly inhibitors; calls by dose curve; tested in HEK293 cells; also: potency is read from the fitted curve at half-maximal effect
Lassa entry inh: qHTS for Inhibitors of binding or entry into cells for Lassa Virus; Lassa virus pseudotype entry inhibition, cell reporter; Potency, µM (top dose mostly 37.9 µM), without a hit: top-dose activity change, negative = inhibition, most hits filed as inhibitors; 1.2% of 300,000 active; AID 540256, 2011; calls by dose curve; tested in HEK293 cells; also: potency is read from the fitted curve at half-maximal effect; nearly all actives have a fitted effect of over 50% in size
Vaccinia Venus: qHTS for Stage-Specific Inhibitors of Vaccinia Orthopoxvirus: Venus Reporter Primary qHTS | Vaccinia virus Venus reporter expression, fluorescence | Potency, µM (series often up to 36.5 µM), for the others: top-dose activity change, negative = inhibition, hits mostly inhibitors | 0.46% of 330,000 active; calls by dose curve; tested in A549 cells; also: potency is read from the fitted curve at half-maximal effect; nearly all actives have a fitted effect of over 30% in size
VACV mCherry inh: qHTS for Stage-Specific Inhibitors of Vaccinia Orthopoxvirus: mCherry Reporter Primary qHTS; Vaccinia virus mCherry reporter infection, fluorescence; Potency, µM (doses to about 36.5 µM), for inactives: at the top dose activity change, negative = inhibition, hits mostly inhibitors; 0.63% of 310,000 active; AID 720579, 2013; calls by dose curve; tested in A549 cells; also: potency is read from the fitted curve at half-maximal effect; nearly all actives have a fitted effect of over 35% in size
The depositor's hits bear a star; i = inactive; ? = inconclusive; . = not tested or not shown; [ ] = another dose, or the depositor's remark. Shown are actives, neighbours in structure and some others; about 7.8% of the full set was active somewhere. % is scaled to controls: 0 for no effect and ±100 for the full control effect.

SMILES | HCV inhibitor | HCMV inh | Marburg entry inh | Lassa entry inh | Vaccinia Venus | VACV mCherry inh
COc1ccc(S(=O)(=O)N2CCOCC2)cc1NC(=O)CN1CCC(Cc2ccccc2)CC1 | 10µM* | -66* | ? | 10µM* | ? | ?
S=C(NCCc1ccccc1)Nc1ccc(Nc2ccccc2)cc1 | 11µM* | -27 | ? | ? | -16% | -21%
COc1ccccc1N1CCN(c2nc3ccc(C)cc3n3nnnc23)CC1 | . | -32 | . | -5%[46.1 µM] | 0% | -6%
CC(C)C[C@H]1CN([C@@H](Cc2ccc(O)cc2)CN2CCC[C@@H]2CN2C(=S)NC[C@@H]2Cc2ccccc2)C(=S)N1CC1CCCCC1 | . | -16 | . | . | -18% | -14%
COc1cc(C2c3cc4c(cc3C(OC(C)=O)[C@H]3COC(=O)C23)OCO4)cc(OC)c1OC (some centres undefined) | . | . | . | . | -31% | -36%
Cc1ccc(NC(=O)Cn2cnc3c2c(=O)n(C)c(=O)n3C)cc1C | . | 3 | . | 16%[46.1 µM] | 11% | 3%
O=Cc1ccc(N2Cc3ccccc3C2)cc1 | 6% | 60 | 1.3µM* | ? | -1% | -8%
CCOC(=O)c1ccc(N2C(=O)c3n[nH]c(-c4ccco4)c3C2c2ccc([N+](=O)[O-])cc2)cc1 (centres undefined) | 14µM* | -12 | ? | 23µM* | ? | ?
CCCCCCn1c(SCC(C)C)nc2c1c(=O)[nH]c(=O)n2C | ? | 4 | -22% | -5% | 20% | .
O=C(/C=C/c1ccccc1)CC(=O)c1ccccc1O | 11µM* | 19 | -6% | 18% | . | .
Cc1ccc(C(=O)N/N=C/c2nc3ccccc3n2C)cc1 | ? | -66* | -22% | ? | -26% | -18%
CC(=O)Nc1nnc(SCC(=O)NCC2CCCO2)s1 (centres undefined) | 19% | 39 | -7% | -7% | -12% | i
CCCCNC(=O)c1ccc(NC(=O)C2CCCO2)cc1 (centres undefined) | 0% | -90* | 14% | 3% | . | .
CCc1cccc(NS(=O)(=O)c2ccc3c(c2)CC(C)N3C(=O)C2CC2)c1 (centres undefined) | . | -80* | . | -24%[46.1 µM] | ? | ?
CCCn1nnc2c(=O)oc3ccccc3c21 | 18% | -5 | 3% | -12% | -5% | i
CC1CN(S(=O)(=O)c2ccc(NC(=O)c3cc(-c4ccccc4O)n[nH]3)cc2)CC(C)O1 (centres undefined) | 8.9µM* | -98* | 12µM* | 21µM* | . | .
CCc1ccccc1NC(=O)c1cc(S(=O)(=O)N(CC)c2ccccc2)ccc1F | . | ? | . | ? | -12% | -9%
COC(=O)c1cc2sc(Cl)cc2n1Cc1nc(-c2ccccc2C)oc1C | . | 3 | -26%[46.1 µM] | . | -8% | -19%
Cc1ccccc1S(=O)(=O)N[C@H]1CC[C@@]23CCCN2C(=O)CCC[C@H]3[C@H]1Cc1ccccc1 | . | -11 | . | . | . | .
COCCNc1nc(Oc2cccc3ccccc23)c2sccc2n1 | . | -9 | . | . | -3% | i
Cc1onc(-c2ccccc2)c1C(=O)Nc1sc2c(c1C#N)CCC2 | ? | ? | 4.6µM* | ? | . | .
Cc1cc(-c2ccc(S(=O)(=O)Nc3cccc(Cl)c3C)cc2)on1 | . | ? | . | -5%[46.1 µM] | ? | ?
CCOC(=O)N1CCN(Cc2cc(Cl)c3cccnc3c2O)CC1 | 4µM* | -92* | ? | ? | ? | ?
COc1ccc(OCC(O)CNC2CCCC2)cc1 (centres undefined) | -3% | 49 | 1%[46.1 µM] | 0%[46.1 µM] | -6% | -22%
O=C(NC1CCCCC1)c1ccc(-c2cccc([N+](=O)[O-])c2)o1 | ? | -69* | . | . | . | .
SMILES | HCV inhibitor | HCMV inh | Marburg entry inh | Lassa entry inh | Vaccinia Venus | VACV mCherry inh
Cc1ccccc1C1(CC(=O)N2CCCC(C)C2)CC(=O)N(Cc2cccnc2)C1=O (centres undefined) | . | . | . | . | 3% | -11%
O=C(Nc1cccc(Cl)c1)Nc1cc(S(=O)(=O)N2CCOCC2)ccc1N1CCCC1 | -14% | -80* | ? | ? | -27% | -29%
CCn1nc(C)cc1C(=O)OCC(=O)c1ccc(Cl)cc1 | 2% | 16 | 13%[46.1 µM] | -8%[46.1 µM] | -1% | -7%
Cc1ccc(-n2c([O-])nc(-[n+]3ccccc3)c2C=O)cc1 | 7% | -72* | 0% | 19% | -5% | i
CCn1nc(C)cc1C(=O)Sc1cccc(Br)c1 | 5% | -107* | 8%[46.1 µM] | -26% | -9%[7.34 µM] | -2%[7.34 µM]
COc1ccc2cc(C(=O)C3CCCN(C(=O)CSc4nnc(C)o4)C3)ccc2c1 (centres undefined) | ? | -66* | ? | -23%[46.1 µM] | -21% | i
Cc1ccc(NC(=O)Cn2c(=O)oc3cc(S(=O)(=O)N4CCC(C)CC4)ccc32)cc1C | ? | -69* | 0% | . | ? | -26%
Cc1cc(O)cc(C)c1NS(=O)(=O)c1ccc2ccccc2c1 | -28% | -83* | . | . | . | .
O=C(NCc1ccco1)c1cc(S(=O)(=O)N2CCCc3ccccc32)ccc1Cl | ? | -67* | ? | ? | -25% | i
COc1ccc(-n2cc(C(=O)NCc3ccccc3Cl)c3ccccc3c2=O)cc1 | . | 6 | . | 1%[46.1 µM] | -10% | -20%
Cc1ccc(NC(=O)N2CCC(n3c(C)nc4cccnc43)CC2)c(Cl)c1 | . | 1 | . | -11%[46.1 µM] | 3% | -2%
Cc1ccc2nc(SCC(=O)c3ccccc3)nc(=O)n2c1 | 2% | 39 | ? | 10µM* | -16% | -16%
COc1ccc(C(O)c2ncc(-c3ccccc3)[nH]2)cc1F (centres undefined) | . | -101* | . | . | -8% | 7%
COc1ccc(CNC(=O)C(=O)Nc2ccc(OC)cc2OC)cc1 | . | 9 | . | 0%[46.1 µM] | -9% | -18%
C=CCn1c(O)c(N=Nc2ccccc2)c2ccccc21 | 15% | 50 | -14%[46.1 µM] | 6%[46.1 µM] | -11% | ?
C=Cn1ccnc1P(=S)(c1ccc(Cl)cc1)c1nccn1C=C | 1% | -76* | -2%[46.1 µM] | 19%[46.1 µM] | -10% | -8%
COc1ccccc1C1CN(Cc2cnn(C)c2)Cc2ccccc2O1 (centres undefined) | . | . | . | . | 0% | -9%
